DT40 TDP1 CPT: growth inhibition of DT40 Tdp1-/-;hTDP1 cells with camptothecin (screen for TDP1 inhibitors) | chicken DT40 Tdp1-/-;hTDP1 cells + 20 nM CPT, ATP luminescence, 48 h | Potency, µM (titrated, usually from 46.2 µM), for inactives: top-dose activity change, negative = growth inhibition, usual class: inhibitors | hit rate 12% among 420,000; also: potency is read from the fitted curve at half-maximal effect; nearly all actives have a fitted effect of over 55% in size
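Chicken DT40 Tdp1-/- cells stably complemented with human TDP1 were seeded at 400 cells/well in medium containing 20 nM camptothecin, exposed to pin-transferred compounds, and grown at 37 °C for at least 48 hr. Viability was read as ATP luminescence.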
DT40 TDP1 no CPT: qHTS for Inhibitors of human tyrosyl-DNA phosphodiesterase 1 (TDP1): qHTS in cells in absence of CPT; Potency, µM (series often up to 46.2 µM), without a hit: top-dose activity change, negative = growth inhibition, most hits filed as inhibitors; DT40 Tdp1-/- hTDP1 cells, no CPT, ATP luminescence, 48 h; hit rate 15% among 420,000; AID 686978, 2013; also: potency is read from the fitted curve at half-maximal effect; nearly all actives have a fitted effect of over 55% in size
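Growth of hTDP1-complemented DT40 Tdp1-knockout cells is measured by ATP luminescence after at least 48 hr compound exposure at 37 °C, with DMSO substituting for the 20 nM CPT used in the parallel screen.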
HT1080 IDH1KD tx: kills HT-1080 cells with IDH1 knockdown | HT-1080 IDH1 knockdown viability, ATP luminescence, 48 h | Potency, µM (series often up to 46.1 µM), inactives show at the top dose activity, negative = toxicity, actives largely listed as cytotoxic | hit rate 2% among 360,000;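 also: potency is read from the fitted curve at half-maximal effect; 0% = DMSO wells and -100% = cell-free medium wells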
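Viability of IDH1-knockdown HT-1080 fibrosarcoma cells was assessed by CellTiter-Glo after 48 h at 37 °C with titrated compound; concentration-effect curves were classified by fit quality and response size.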
IL1B secr inh: inhibitors of inflammasome signaling (IL-1 beta secretion). THP-1 LPS/ATP IL-1B secretion, AlphaLISA, 16 h; active compounds read low. activity change, % at 57.5 µM. hit rate 4.7% among 360,000. AID 743279; in the data active = activity change below about -50%; inconclusive = mostly about -30% to -49%
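Secreted IL-1B measured by AlphaLISA bead assay after 16 h compound exposure of THP-1 cells; compounds (final up to 57.5 uM) added 1 h before LPS (250 ng/mL) and ATP (1.25 mM) stimulation; lower signal means less secretion.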
HT1080NT lethal: kills 2HG-producing HT-1080-NT fibrosarcoma cells; Potency, µM (highest dose often 46.1 µM), inactives show at the highest dose activity, negative = less viability, most hits filed as cytotoxic; hit rate 1.6% among 360,000; HT-1080-NT fibrosarcoma viability, CellTiter-Glo ATP luminescence, 48 h;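 also: NT is the 2HG producing partner of a matched IDH1 knockdown line; potency is read from the fitted curve at half-maximal effect; 0% = DMSO-treated cells and -100% = media-only wells without cells; nearly all actives have a fitted effect of over 55% in size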
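Viability of the 2HG-overproducing fibrosarcoma line after 48 hours of compound exposure at 37 degrees C was determined by luminescence with CellTiter-Glo, and concentration-effect curves were then fitted and categorized.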
* marks the source's active call; other numbers are inactive results; ? = inconclusive; . = not tested or not shown. Shown are actives, neighbours in structure and some others; about 19% of the full set was active somewhere. Unless noted, calls follow the shape of the dose curve; as a rule, active = well fitted curve in the direction sought with a large enough effect; inconclusive = small, poorly fitted or top-dose-only effect, or another doubt; inactive = no such curve, though single readings can be large; an effect the other way counts as inactive or inconclusive. Unless noted, % is scaled to controls: 0 for no effect and ±100 for the full control effect.

SMILES | DT40 TDP1 CPT | DT40 TDP1 no CPT | HT1080 IDH1KD tx | IL1B secr inh | HT1080NT lethal
COc1cccc(CNc2nc(NCC3CC3)nc3ccsc23)c1 | 16µM* | 2.1µM* | . | -72* | .
Cc1ccc2nc(Cl)c(/C=N/n3c(C)nnc3C)cc2c1 | ? | 21µM* | 12% | 28 | 7%
C[C@H]1CN([C@@H](C)CO)C(=O)Cc2cc(NC(=O)CCC(F)(F)F)ccc2O[C@H]1CN(C)Cc1ccc(C(F)(F)F)cc1 | ? | ? | ? | -69* | ?
Brc1cccc(C=Nc2cccc3ncccc23)c1 | 1% | -5% | -5% | 27 | -4%
O=C(CN1CCC(C(O)(c2ccccc2)c2ccccc2)CC1)Nc1ccccc1 | 21µM* | 16µM* | ? | -55* | ?
Cc1ccc(-c2cc(-c3cccs3)[nH]n2)c(O)c1 | ? | ? | -26% | 33 | -28%
CC(C)NC(=O)C1(C)CSCC(=O)N1C1CC1 (stereo unspecified) | -21% | 5% | 8% | 0 | 11%
O=C(Cn1sc2ccccc2c1=O)NC12CC3CC(CC(C3)C1)C2 | 1.5µM* | 1.8µM* | ? | -99* | -9%
CCc1ccc(CN(C)C(=O)c2cc(S(=O)(=O)N3CCOCC3)ccc2N2CCCC2)cc1 | ? | ? | 1% | 6 | 3%
Cc1ccc2nc(-c3cccnc3)c(Nc3ccccc3C)n2c1 | 16µM* | ? | 1% | -52* | 1%
CCC1CCCCN1CCCNC(=O)CCC(=O)N1CC(C)Oc2ccccc21 (stereo unspecified) | -10% | -29% | -7% | -19 | -4%
O=c1c(Cc2ccc(Cl)cc2Cl)c(O)ccn1CC(F)(F)F | -8% | 5% | 15% | 0 | -2%
COc1ccc(NC(=O)CN(c2cc(C)cc(C)c2)S(=O)(=O)c2c(C)noc2C)cc1Cl | ? | 23µM* | . | . | .
CCCCOc1ccccc1C(=O)N(Cc1ccco1)C1CCS(=O)(=O)C1 (stereo unspecified) | 5% | -6% | 18% | 18 | 2%
C=C1[C@@H](OC(C)=O)CC[C@]2(C)[C@@H]1C[C@@H]1C[C@H](OC(C)=O)C(C)=C([C@@H](OC(C)=O)[C@@H]2OC(C)=O)C1(C)C | ? | ? | -4% | 19 | 4%
COC(CNC(=O)C1CC(=O)N(CCc2ccccc2)C1)OC (stereo unspecified) | 21% | -10% | 8% | 8 | 11%
O=C1CC(SC(=S)C2CCCC2=O)C(=O)N1 (stereo unspecified) | ? | ? | -30% | -6 | -5%
COc1ccccc1-c1nc(C#N)c(N2CCN(C(c3ccccc3)c3ccccc3)CC2)o1 | 16µM* | 23µM* | 0% | 1 | 8%
COc1cccc(/C=N/Nc2nc3ccccc3n3cnnc23)c1O | 5.8µM* | 5.8µM* | ? | -112* | -26%
COc1ccc2c(-c3ccccc3)cc(SCC(=O)N(C)C)nc2c1 | ? | ? | -16% | -68* | 0%
COc1cc(=O)n2c(c1C(=O)N(C)Cc1cscn1)CCN(C(=O)c1cccc(C)c1C)CC2 | -1% | -8% | . | . | .
CS(=O)(=O)N1CCCc2cc(C(=O)Nc3cccc(C(F)(F)F)c3)ccc21 | ? | 18µM* | . | . | .
CC[N+]1(C)CCC(O)(c2ccc(OC)cc2)C(C(=O)c2ccc(OC)cc2)C1 (stereo unspecified) | 0.65µM* | 0.92µM* | 4.6µM* | -78* | ?
O=C(COC(=O)c1ccccc1C(=O)c1ccc(Cl)cc1)NC(c1ccccc1)c1ccccc1 | 12µM* | 15µM* | -1% | -20 | 0%
CC(C)N(Cc1nc(-c2ccccc2)no1)C(=O)CN(C)S(=O)(=O)c1ccccc1 | -25% | -21% | 0% | -17 | -2%
COc1ccc(C(=O)/C=C/c2cn(CC(O)CN(CC(C)C)CC(C)C)c3ccccc23)cc1 (stereo unspecified) | 15µM* | 16µM* | . | . | .
CC1CCCCC1NC(=O)COC(=O)COc1ccccc1F (stereo unspecified) | -6% | 4% | 13% | 7 | 5%
Cc1ccc(S(=O)(=O)NCC(=O)NCC(=O)N(C)Cc2ccc3ccccc3c2)cc1C | ? | -70% | -14% | -52* | ?
